ELG1 genotox: induces genotoxicity in HEK293T cells with luciferase-tagged ELG1; HEK293T ELG1-luciferase reporter, luminescence, 16 h; Potency, µM (titrated, usually from 46 µM), usual class: activators; 330,000 compounds, 1.3% hits; AID 504466; note: nearly all actives have a fitted effect of over 60% in size
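After overnight (16 hr) compound treatment at 37 °C, ELG1-luciferase HEK293T cells were lysed with ONE-Glo; luminescence quantified 30 min later at room temperature.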
Luc counter: blocks Kinase-Glo luciferase, a counter-screen artifact. Q27757. Kinase-Glo luciferase, ATP luminescence, 8 min. Potency, µM (titrated, usually from 38.3 µM), actives largely listed as inhibitors. 200,000 compounds, 0.28% hits; note: nearly all actives have a fitted effect of over 60% in size
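Luminescence was the read-out, taken after 8-minute incubation at ambient temperature. Luciferase turned over luciferin with 10 uM ATP in imidazole pH 7.2 buffer containing KCl, MgCl2, Tween 20 and BSA.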
SMN2 splice up: increases expression of the SMN2 splice variant; HEK293 SMN2-luciferase splicing reporter, luminescence, 30-36 h; Potency, µM (doses to about 46.1 µM), usual class: activators; 210,000 compounds, 2.8% hits; AID 1458; note: nearly all actives have a fitted effect of over 55% in size
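HEK293 cells carry an SMN2 […]–luciferase reporter in which exon 7 inclusion puts luciferase in frame. Cells were plated 10-12 h before compound addition, then incubated 30-36 h at 37C. ONE-Glo luminescence was read; sodium butyrate at 4.5 mM final served as control.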
NPC1 prom act: activators of NPC1 promoter. Huh7 NPC1 promoter luciferase reporter, 24 h. Potency, µM (top dose mostly 9.22 µM), most hits filed as activators. 320,000 compounds, 2.4% hits; note: nearly all actives have a fitted effect of over 60% in size
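Huh7 cells stably carrying NPC1 promoter–luciferase, plated in Opti-MEM with 10% FBS for 2 h, were exposed to compound in DMSO for 24 h at 37 °C; luciferase reagent was added for 10 min and luminescence read.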
Rab9 promoter act: activators of Rab9 promoter; Potency, µM (top dose mostly 9.22 µM), usual class: activators; Huh7 Rab9 promoter-luciferase reporter, luminescence, 24 h; AID 485297; 320,000 compounds, 2.8% hits; note: nearly all actives have a fitted effect of over 60% in size
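Huh7 reporter line, Rab9 promoter upstream of luciferase. Compound exposure 24 h at 37 °C in reduced-serum medium with 10% FBS. Read-out: luminescence.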
FLuc counter: inhibits or activates purified firefly luciferase, miR-21 counter-screen; P08659; purified FLuc, Km substrates, luminescence inhibition; Potency, µM (titrated, usually from 57.5 µM), most hits filed as inhibitors; 360,000 compounds, 6.9% hits; AID 588342; note: nearly all actives have a fitted effect of over 55% in size
Target sequence (P08659 whole entry, looked up): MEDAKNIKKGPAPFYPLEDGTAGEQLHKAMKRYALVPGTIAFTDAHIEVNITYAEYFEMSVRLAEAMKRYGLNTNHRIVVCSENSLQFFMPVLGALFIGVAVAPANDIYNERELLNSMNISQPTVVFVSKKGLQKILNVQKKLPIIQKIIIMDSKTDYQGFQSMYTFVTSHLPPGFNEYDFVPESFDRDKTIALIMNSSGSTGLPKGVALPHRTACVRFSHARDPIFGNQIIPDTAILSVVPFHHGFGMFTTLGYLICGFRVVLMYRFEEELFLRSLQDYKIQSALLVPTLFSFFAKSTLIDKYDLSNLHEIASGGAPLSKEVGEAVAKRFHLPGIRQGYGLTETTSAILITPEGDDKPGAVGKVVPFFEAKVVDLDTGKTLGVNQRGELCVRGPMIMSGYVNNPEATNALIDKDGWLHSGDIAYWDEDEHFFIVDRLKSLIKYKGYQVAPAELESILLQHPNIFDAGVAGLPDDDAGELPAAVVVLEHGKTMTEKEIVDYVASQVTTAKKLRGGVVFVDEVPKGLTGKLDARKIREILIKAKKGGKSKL
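Purified P. pyralis luciferase (10nM final) with 10uM D-luciferin and 10uM ATP (Km levels) in 50mM Tris acetate pH 7.5, 10mM Mg acetate, 0.01% Tween-20, 0.05% BSA; qHTS 6-point titration, ~60 µM downward; luminescence read.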
Hits are given with their value; - = inactive; ? = inconclusive; . = no result shown. Only some compounds are listed: those with a hit (about 7.5% of all), similar ones and a draw of the others. Calls come from the whole dose curve; as a rule, active = well fitted curve in the direction sought with a large enough effect; inconclusive = small, poorly fitted or top-dose-only effect, or another doubt; inactive = no such curve, though single readings can be large; an effect the other way counts as inactive or inconclusive.

SMILES	ELG1 genotox	Luc counter	SMN2 splice up	NPC1 prom act	Rab9 promoter act	FLuc counter
Cc1cc(C(=O)COC(=O)CCC(=O)c2ccc3c(c2)OCCO3)c(C)n1Cc1ccco1	?	-	-	-	-	8.5µM
c1ccc2oc(-c3[nH]ncc3CN3CCSCC3)cc2c1	-	.	.	-	-	-
O=C(c1ccccc1)N1N=C(c2ccccc2)CC1(O)C(F)(F)F (stereo unspecified)	-	.	.	-	-	-
CCCCOc1ccc(-c2ncc(C(=O)O)c(C)n2)cc1	-	-	14µM	0.5µM	0.56µM	2.4µM
O=C(Nc1ccc(-c2nc3cc(Cl)ccc3o2)cc1)C1CCCO1 (stereo unspecified)	18µM	-	2.8µM	0.79µM	0.5µM	1.2µM
Cc1sc(C(=O)Nc2ccc3ccccc3c2)cc1CC(=O)O	-	-	?	?	?	9.5µM
c1ccc(CN2CCN(c3nc4ccccc4c4ccccc34)CC2)cc1	-	-	-	-	-	-
Cc1[nH]c2ccccc2c1/C=N/NS(=O)(=O)c1ccccc1	-	-	-	-	-	-
Cc1ccc(-c2nn(-c3ccccc3)cc2C2CC(c3cccs3)=NN2C(=O)CCC(=O)O)cc1 (stereo unspecified)	-	-	-	-	-	-
CCCCNc1c(-c2ccc(SC(C)CC)cc2)nc2ccccn12 (stereo unspecified)	-	.	.	3.5µM	3.5µM	1.3µM
Cc1cc(C(=O)N/N=C/c2c(C)[nH]c3ccccc23)n[nH]1	-	.	.	-	-	?
COC(=O)c1c(C)sc(-c2c(-c3ccc(OC)c(F)c3)[nH]c3c2c(=O)n(C)c(=O)n3C)c1O	.	.	.	.	.	-
O=C(Nc1cccc(S(=O)(=O)N2CCCC2)c1)c1ccc2c(=O)n3c(nc2c1)CCCCC3	-	-	-	-	-	12µM
CN(Cc1cc(-c2ccccc2)on1)C(=O)c1cc(COc2c(F)cccc2F)on1	-	-	.	-	2.51µM	23.9µM
CCCC(=O)Nc1ccc2c(c1)nc(CCNC(=O)c1ccccc1)n2C	-	-	-	-	-	-
CC(=O)Nc1sc(N/N=C/c2ccc(N(C)C)cc2)nc1-c1ccc(C)cc1	?	.	.	-	-	6.7µM
O=Cc1ccc(-c2nc3ccccc3s2)o1	?	?	11µM	-	?	11µM
O=C(NCc1ccccc1Cl)C1CCCN(c2nc3ccccc3n3cccc23)C1 (stereo unspecified)	.	.	.	.	.	-
COc1ccc(N/C(C)=C/C(=S)Nc2ccccc2)cc1	-	-	-	-	-	11µM
COc1ccc(C(C)=O)cc1COC(=O)c1cnc(C)cn1	-	-	2.2µM	-	-	-
COc1ccc(CNC(=O)Cn2c(SCC(=O)N(C)c3ccccc3)nc3ccccc32)cc1	.	.	.	.	.	-
CCC(=O)N(Cc1ccc(S(N)(=O)=O)cc1)C1CC(=O)N(c2ccccc2)C1=O (stereo unspecified)	-	-	-	-	-	-
Cc1cccc2nc(-c3cccc(NC(=O)Cc4ccccc4)c3)cn12	-	-	-	-	-	11µM
COc1ccc(-c2cn3cc(C)ccc3n2)cc1F	?	-	0.56µM	0.35µM	0.35µM	0.24µM
CCn1c(=O)cc(OCC(=O)NCCCN2CCC(C)CC2)c2ccccc21	16.4µM	-	-	-	-	-
SMILES	ELG1 genotox	Luc counter	SMN2 splice up	NPC1 prom act	Rab9 promoter act	FLuc counter
Cc1cc(/C=N/Nc2ncnc(N)c2[N+](=O)[O-])c(C)n1-c1ccccc1	?	.	.	?	-	0.0757µM
C=CCc1cccc2cc(C(=O)Nc3cccc(C(=O)O)c3)c(=O)oc12	-	.	.	?	?	12µM
O=C(N/N=C/c1cc([N+](=O)[O-])ccc1O)c1cc(-c2ccccc2)nc2ccccc12	-	-	-	-	-	?
CCc1ccc(S(=O)(=O)c2nnn3c2nc(Nc2cccc(C)c2C)c2sccc23)cc1	.	.	.	.	.	-
Cc1cc(-c2onc3ccc(Cl)cc23)ccc1O	-	.	.	-	-	?
Cc1cc(C)c(Cn2c3ccccc3c3cnn(CC(=O)NCC(C)c4ccccc4)c(=O)c32)c(C)c1 (stereo unspecified)	.	.	-	.	.	-
Cc1nn(-c2nnc(NC3CCCCC3)nn2)c(C)c1Br	18µM	-	13µM	2.2µM	2.2µM	4.3µM
Cc1ccccc1Nc1nc(N)nc(COC(=O)C2CCCCC2)n1	-	-	-	-	-	15.1µM
Cc1ccnc(NC(=O)COc2ccc(Cl)cc2)n1	?	.	.	-	-	24µM
N#C/C(=C\c1cccc(O)c1)C(=O)Nc1ccc2c(c1)OCCO2	-	.	.	-	-	0.48µM
C/C(=N/Nc1cc(-c2ccccc2)nc(-c2ccccc2)n1)c1ccc(O)cc1	-	-	.	-	-	11µM
COc1cccc(C(=O)O/N=C2\CCS(=O)(=O)c3sccc32)c1	-	-	-	-	-	1.51µM
CCC(=O)N1CCCc2cc(S(=O)(=O)N3CCC(C(=O)Nc4ccccc4CC)CC3)ccc21	.	.	.	.	.	-
COc1cccc(C(=O)N2CCN(C(=O)COc3ccc4ccccc4c3)CC2)c1	-	.	.	-	-	6µM
O=C1OC(c2ccc(F)cc2)=N/C1=C\c1ccc(Br)o1	-	-	-	-	-	6.01µM
Cc1cccc(C(=O)Nc2nnc(SCc3cc(=O)n4cccc(C)c4n3)s2)c1	.	.	.	.	.	-
O=C(Cc1ccc2cccnc2c1)c1ccc(O)cc1O	?	-	-	-	?	21µM
COc1ccc2nc(NC(=O)CSc3nnc4n3C(C)(C)Cc3ccccc3-4)sc2c1	?	-	-	-	-	6.7µM
O=C(Nc1cccc(S(=O)(=O)NC2=NCCC2)c1)c1c(F)cccc1Cl	-	.	.	-	-	-
COc1ccc(NC(=O)c2cc(-c3ccccc3)on2)cc1OC	-	.	.	-	-	-
C/C(=N/O)c1ccccn1	-	-	-	-	-	-
CC(C)NC(=S)N/N=C/c1sc(N2CCCCC2)nc1-c1cccs1	-	-	-	-	-	3µM
O=C(NCc1ccc(F)cc1)c1ccc(CS(=O)Cc2ccc(Cl)cc2)o1 (stereo unspecified)	.	.	.	.	.	-
Cn1c(CCNC(=O)C2CCCCC2)nc2cc(NC(=O)c3cccs3)ccc21	?	-	-	-	-	-
COCCN(C(=O)Cc1cccs1)c1nnc(-c2cccnc2)s1	-	-	-	-	-	-
SMILES	ELG1 genotox	Luc counter	SMN2 splice up	NPC1 prom act	Rab9 promoter act	FLuc counter
O=C(O/N=C1\CCS(=O)(=O)c2sccc21)c1c(F)cccc1F	-	-	-	-	-	4.78µM
O=C(c1cc(-c2ccc(F)cc2)on1)N1CCOCC1	?	.	.	1.12µM	1.58µM	6.01µM
CCN1CCN(c2ccc(NC(=O)c3ccc(Br)o3)cc2)CC1	16.4µM	.	.	?	?	16.9µM
Cc1ccccc1C(c1c(C)n(C)n(-c2ccccc2)c1=O)c1c(C)n(C)n(-c2ccccc2)c1=O	.	.	-	.	.	-
CC1CCCN(CCCOc2ccccc2-c2ccccc2)C1 (stereo unspecified)	-	-	-	-	-	-
O=C(NCCCCNC(=O)c1cccs1)c1cccs1	-	-	-	-	-	-
CC(C)(C)OC(=O)N1CCC(c2c(C(=O)NCc3ccco3)cnn2-c2ccc(F)cc2)CC1	.	.	.	.	.	-
COc1ccc(/C=C2\N=C(c3ccc(C)cc3)OC2=O)cc1	-	.	.	-	-	?
Cn1cc(/C=N\NC(=O)c2cccs2)c2ccccc21	11µM	-	14µM	?	2.2µM	?
Fc1ccc(-n2nnc(-c3ccnc4ccccc34)n2)cc1	?	.	.	-	4µM	2.1µM
